HT1080-NT tox: kills 2HG-producing HT-1080-NT fibrosarcoma cells | HT-1080-NT fibrosarcoma viability, CellTiter-Glo ATP luminescence, 48 h | Potency, µM (top dose mostly 46.1 µM), for the others: at the top dose activity, negative = less viability, usual class: cytotoxic | 360,000 compounds, 1.6% hits;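 note: NT is the 2HG producing partner of a matched IDH1 knockdown line; 0% = DMSO-treated cells and -100% = media-only wells without cells; nearly all actives have a fitted effect of over 55% in size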
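750 cells/well, RPMI + 5% FBS; 2 h settle, compound pin-transfer, 48 h at 37 degrees C. CellTiter-Glo 10 min RT, luminescence. Normalized to DMSO and media-only wells.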
DT40 TDP1 CPT: DT40-hTDP1 cell growth loss with CPT; chicken DT40 Tdp1-/-;hTDP1 cells + 20 nM CPT, ATP luminescence, 48 h; Potency, µM (doses to about 46.2 µM), inactives show at the top dose activity change, negative = growth inhibition, usual class: inhibitors; 420,000 compounds, 12% hits; AID 686979; note: % is set by controls: 0 for no effect and ±100 for the full control effect; nearly all actives have a fitted effect of over 55% in size
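Cell growth measured by CellTiter-Glo luminescence after a minimum 48 h, 37 C compound exposure with 20 nM CPT in Tdp1-knockout DT40 cells stably expressing hTDP1, seeded 400/well; qHTS titration format.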
TGFb SMAD3 inh: blocks TGF-b signaling; AID 588855; Potency, µM (highest dose often 46.1 µM), for the others: top-dose activity, negative = inhibition, usual class: inhibitors; HepG2 CAGA-GFP TGF-b/SMAD3 reporter, GFP fluorescence, 18 h; TGF-beta stimulated, 500 pg/mL final; 410,000 compounds, 1.2% hits; note: % is set by controls: 0 for no effect and ±100 for the full control effect; nearly all actives have a fitted effect of over 65% in size
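HEPG2 CAGA-GFP reporter cells (1000/well, DMEM with 1% FBS) received compounds, then recombinant TGF-beta at 500 pg/mL final for 18 hours at 37 degrees C. Per-cell GFP summed per well was normalised to unstimulated and stimulated DMSO controls before curve fitting.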
HT1080 IDH1KD tx: kills HT-1080 cells with IDH1 knockdown; 360,000 compounds, 2% hits; HT-1080 IDH1 knockdown viability, ATP luminescence, 48 h; AID 686971; Potency, µM (highest dose often 46.1 µM), without a hit: at the top dose activity, negative = toxicity, hits mostly cytotoxic;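 note: 0% = DMSO wells and -100% = cell-free medium wells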
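IDH1KD HT-1080 cells, 750/well, RPMI + 5% FBS; compound pinned after 2 h settling; 48 h, 37 °C; CellTiter-Glo luminescence; % activity normalised to DMSO and no-cell wells; curves fitted, classed by r2 and efficacy.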
HepG2 tox: kills HepG2 cells in TGF-b inhibitor counter-screen; HepG2 CAGA-GFP viability, ATP luminescence, 18 h; Potency, µM (titrated, usually from 46.1 µM), without a hit: at the top dose activity change, negative = cytotoxicity, hits mostly cytotoxic; 410,000 compounds, 0.76% hits
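CellTiter-Glo luminescence gave cytotoxicity after 18 hours at 37 degrees C. The cells were HepG2 CAGA-GFP in 1% FBS DMEM, stimulated with 500 pg/mL TGF-beta after compound addition. %Activity was normalised to no-cell wells (complete cell-killing) and DMSO (no toxicity), and curves were fitted and classified.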
DT40 TDP1 no CPT: qHTS for Inhibitors of human tyrosyl-DNA phosphodiesterase 1 (TDP1): qHTS in cells in absence of CPT | DT40 Tdp1-/- hTDP1 cells, no CPT, ATP luminescence, 48 h | Potency, µM (titrated, usually from 46.2 µM), inactives show at the highest dose activity change, negative = growth inhibition, most hits filed as inhibitors | 420,000 compounds, 15% hits | AID 686978, 2013; note: % is set by controls: 0 for no effect and ±100 for the full control effect; nearly all actives have a fitted effect of over 55% in size
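Luminescent ATP content (CellTiter-Glo) served as the growth readout. Knockout chicken DT40 cells expressing human TDP1 were exposed to compounds without camptothecin for a minimum 48 hr at 37 °C.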
* = called active by the depositor; u = inconclusive; x = no result shown; ! = not active in a repeat; [ ] = remark or other dose. Most compounds without a hit are left out; they make up all but 17% or so of the library. Calls come from the whole dose curve; as a rule, active = well fitted curve in the direction sought with a large enough effect; inconclusive = small, poorly fitted or top-dose-only effect, or another doubt; inactive = no such curve, though single readings can be large; an effect the other way counts as inactive or inconclusive. Potency is the fitted concentration of half-maximal effect.

SMILES | HT1080-NT tox | DT40 TDP1 CPT | TGFb SMAD3 inh | HT1080 IDH1KD tx | HepG2 tox | DT40 TDP1 no CPT
O=C(N/N=C/c1ccc(OC(F)F)cc1OC(F)F)c1ccc(Br)cc1 | 14.9% | -10.3% | -6.4% | 13.4% | 0.8% | 20.6%
Cc1cccc2cc(CN(Cc3cccs3)Cc3nnnn3Cc3ccccc3)c(=O)[nH]c12 | u | u | u | 0.0% | -2.4% | 23.1µM*
CNC(=O)C1CN(C(=O)c2cccc(S(=O)(=O)N3c4ccccc4CC3C)c2)c2ccccc2O1 (stereo not drawn) | -2.5% | u | u | -6.8% | -18.3% | 18.4µM*
CC(C)(C)n1ncc2c(=O)n(Cc3ccccc3CS(=O)(=O)c3ccccc3)cnc21 | x | x | -9.4% | x | -27.3% | x
CCN(CC)CCC(c1ccc(N(C)C)cc1)c1c(OC)cc(OC)c2c(C)cc(=O)oc12 (stereo not drawn) | x | x | -22.7% | x | -25.4% | x
O=C(CCc1nc2ccccc2c(=O)[nH]1)NNC(=O)COc1ccc(Br)cc1 | -0.9% | u | -0.4% | 0.1% | -1.1% | -1.9%
CCCOc1ccc(-c2nn(-c3ccccc3)cc2C2NC(=O)NC(C)=C2C(=O)OC)cc1C (stereo not drawn) | x | u | 11.9% | x | -6.3% | u
CCOC(=O)N1CCN(Cc2nc(-c3ccc(C)cc3)no2)CC1 | -1.9% | u | -15.5% | -5.5% | -17.1% | -25.5%
CC1OC(C2CCCCC2)Cc2[nH]c(=S)[nH]c(=O)c21 (stereo not drawn) | -1.5% | u | x | 0.1% | x | u
Cc1cc(C)cc(-n2ncc3c2CCCC3NC(=O)c2cc(C)oc2C)c1 (stereo not drawn) | -15.3% | u | -23.0% | -17.8% | -6.6% | 23.1µM*
CN1CCN(C(=O)c2ccc3c(=O)n(Cc4ccc(Cl)cc4)c(=S)[nH]c3c2)CC1 | u | 20.6µM* | -26.9% | u | -40.3% | u
COc1ccc(NC(=O)CN(C)C(=O)c2ccc(N3CCCCCC3)c([N+](=O)[O-])c2)cc1 | 6.5% | u | 23.4% | 0.6% | -2.6% | u
COc1cc(OC)c(OC)cc1CN1CCc2nc(N3CCN(C)CC3)ncc2C1 | x | -7.7% | -10.0% | x | 5.2% | -4.6%
CCN(CC(=O)NC(C)C)Cc1nc2sc3c(c2c(=O)[nH]1)CCC3 | -1.5% | 3.26µM* | 1.9% | -8.0% | -14.2% | 4.61µM*
O=S(=O)(c1ccc2[nH]c3c(c2c1)CCCCC3)N1CCN(c2cccc(Cl)c2)CC1 | x | 18.4µM* | u | x | -0.6% | 11.6µM*
Cc1ccc(-c2noc(CNC(=O)COc3cc(C)c(Br)c(C)c3)n2)cc1 | x | -1.9% | u | x | -15.2% | -6.6%
C/C(=N/NC(=O)c1cc(C)[nH]n1)c1ccco1 | 6.8% | 3.3% | 14.1% | 5.1% | -13.6% | -21.6%
COc1ccc(C(=O)/C=C/c2ccccc2)cc1 | x | u | x | x | x | 23.1µM*
Cc1ccc(NC(=O)C2CCN(S(=O)(=O)c3c(C)noc3/C=C/c3ccco3)CC2)nc1 | -1.2% | u | -30.8% | -3.7% | -30.9% | 18.4µM*
Cc1ccc(-c2csc(N3CCN(c4cc5c(cc4Cl)nc(-c4ccncc4)n5CCN4CCCCC4)CC3)n2)cc1 | u | u | u | -13.9% | -24.5% | u
O=C(O)C1C2C=CC(C2)C1C(=O)NCc1cccnc1 (stereo not drawn) | -0.2% | 0.6% | 15.3% | 4.7% | -26.6% | 3.2%
CCOC(=O)CCCC(=O)N1CCN(/[N+]([O-])=N/Oc2ccc([N+](=O)[O-])cc2[N+](=O)[O-])CC1 | x | x | u | x | -105.1% | x
O=S(=O)(c1cccs1)N1CCC2(CC1)OCCN2S(=O)(=O)c1ccccc1 | -7.4% | -3.8% | -1.2% | -21.0% | -8.3% | -24.3%
CCc1nc2c(OCc3ccc(Cl)cc3)cccn2c1N(C)C(=O)c1ccco1 | u | 16.4µM* | u | u | -64.3% | 20.6µM*
CCOc1ccc(NC(=O)CN(C)C(=O)c2ccc(N3CCCCC3)c([N+](=O)[O-])c2)cc1OCC | 3.9% | u | 4.2% | 1.9% | 7.4% | u
SMILES | HT1080-NT tox | DT40 TDP1 CPT | TGFb SMAD3 inh | HT1080 IDH1KD tx | HepG2 tox | DT40 TDP1 no CPT
CCCN1CCCc2cc(CN(CCCN3CCOCC3)C(=O)Nc3ccc(Cl)c(Cl)c3)ccc21 | x | 25.9µM* | u | x | -37.4% | 7.31µM*
Cc1ccc(S(=O)(=O)NCc2ccncc2)cc1 | -16.2% | 4.11µM* | u | 6.51µM* | -6.7% | 3.66µM*
Cc1ccc(O)c(N=Nc2nccs2)c1 | u | 1.16µM* | u | u | -31.3% | 0.92µM*
COc1ccc(OC)c(CN2CCN(C(=O)c3cccc(S(=O)(=O)N(C)c4ccccc4)c3)CC2)c1 | -10.4% | 18.4µM* | u | -6.6% | -45.5% | 13µM*
COC(=O)C1CCN(C(=O)COC(=O)c2ccc3[nH]c4c(c3c2)CCCC4)CC1 | 9.8% | 13µM* | -0.9% | 7.4% | -12.0% | 10.3µM*
Cc1ccc(CNCCC2=CCCCC2)cc1 | -2.5%[9.24 µM] | u | 21.9% | u | -45.5% | 23.1µM*
O=C(NCCc1ccccc1)C(=O)NCC1CCCN1S(=O)(=O)c1ccccc1 (stereo not drawn) | -24.8% | 13µM* | -10.9% | u | 1.8% | 10.3µM*
O=C(NC(=S)NNC(=O)c1ccccc1O)c1cccc([N+](=O)[O-])c1 | -13.0% | 23.1µM* | 4.3% | 1.4% | 3.7% | 23.1µM*
N#CC1=C(c2ccccc2)/C(=C/c2ccccc2)OC1=O | 10.4% | 23.1µM* | u | 0.7% | -7.8% | 18.4µM*
Cc1noc(C)c1COC(=O)c1ccccc1Sc1ccccc1C#N | -6.1% | 25.9µM* | -1.6% | -27.5% | -18.1% | u
Cc1ccc2oc(-c3cccc(NC(=O)COc4ccc(Cl)cc4C)c3C)nc2c1 | x | -0.4% | -10.8% | x | 1.5% | -19.2%
O=C(Nc1ccc2c(c1)OCCO2)c1cc(-c2ccccc2)nc2ccccc12 | -17.4% | u | 3.8% | -25.4% | -39.2% | 23.1µM*
C[C@]12CCC(=O)C=C1C=C[C@@H]1[C@@H]2CC[C@@]2(C)[C@H]1CC[C@@]21CCC(=O)O1 | -2.5% | u | -2.5% | -2.6% | -30.6% | 15µM*!
COc1cccc(-c2nn(C)c3sc(C(=O)NCc4ccc5c(c4)OCO5)cc23)c1 | 6.3% | 13µM* | -8.7% | -7.1% | -31.2% | u
COc1ccccc1OCc1ccc(C(=O)N(C)c2ccccc2)o1 | 4.5% | u | 0.8% | 2.6% | 5.6% | u
O=c1c2c(nc3cc(-c4ccc(Cl)cc4)[nH]n13)CCS2 | 14.3% | u | 0.0% | 7.1% | 20.1% | u
OCC1(Cc2cccc(F)c2)CCN(Cc2cccc3nccnc23)CC1 | -15.5% | -16.6% | 2.3% | -22.4% | -10.6% | -27.1%
